Only some compounds are listed: those with a hit (about 1.3% of all), similar ones and a draw of the others.
EBV gp42 block: Epstein-Barr virus gp42 inhibitors, primary screen, biochemical, uHTS, fluorescence polarization; Fluorescence polarization binding assay, mP read-out; inhibition, % (tested at 21.74 µM); Glycoprotein 42 (Epstein-Barr virus (strain AG876)), Q1HVG2; 220,000 compounds, 0.42% hits; AID 1085, 2008; in the data active = inhibition above about 50%
Target sequence (Q1HVG2 whole entry, looked up): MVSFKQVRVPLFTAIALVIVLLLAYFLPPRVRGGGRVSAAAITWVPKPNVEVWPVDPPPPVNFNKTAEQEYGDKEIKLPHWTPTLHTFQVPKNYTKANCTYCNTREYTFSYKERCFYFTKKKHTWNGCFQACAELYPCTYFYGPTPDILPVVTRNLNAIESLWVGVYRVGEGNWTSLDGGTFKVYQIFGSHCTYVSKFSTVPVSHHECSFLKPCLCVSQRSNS
MEX-5 binding: MEX-5 zinc finger RNA-binding disruptors – biochemical, C. elegans, fluorescence polarization, MLPCN library, primary screen; AID 1832, 2009; 300,000 compounds, 0.38% hits; MEX-5/FITC-TCR2 RNA binding; stronger effect = lower value; activity score (negative = inhibition of binding), % at 10 µM;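 active = inhibition past about -25% in most replicates, and total fluorescence under double the plate's negative control median, limit read from the data; inconclusive = replicates evenly split on the limit, or fluorescence at least double controls; inactive = too little inhibition in most replicates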
Target sequence (Q9XUB2 whole entry, looked up): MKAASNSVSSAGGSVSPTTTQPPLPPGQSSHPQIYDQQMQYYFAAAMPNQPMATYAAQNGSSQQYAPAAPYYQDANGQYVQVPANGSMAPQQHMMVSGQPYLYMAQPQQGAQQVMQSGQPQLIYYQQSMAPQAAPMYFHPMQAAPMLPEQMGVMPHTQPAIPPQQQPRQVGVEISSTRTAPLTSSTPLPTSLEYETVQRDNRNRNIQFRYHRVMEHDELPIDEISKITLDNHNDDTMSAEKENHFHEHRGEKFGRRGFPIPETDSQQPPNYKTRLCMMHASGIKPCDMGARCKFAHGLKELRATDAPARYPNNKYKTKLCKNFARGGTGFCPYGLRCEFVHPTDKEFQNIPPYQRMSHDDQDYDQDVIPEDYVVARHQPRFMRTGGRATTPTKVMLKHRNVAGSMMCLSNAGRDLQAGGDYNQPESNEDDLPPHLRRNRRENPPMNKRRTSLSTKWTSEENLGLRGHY
GLD-1 RNA inh: GLD-1/TGE RNA complex disruptors, primary screen, biochemical, fluorescence polarization | Female germline-specific tumor suppressor gld-1 (Caenorhabditis elegans), Q17339 | purified GLD-1 + fluorescein TGE RNA | inhibition, % at 5.96 µM | 320,000 compounds, 0.44% hits | AID 2280, 2010;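 active = percent inhibition above a per-plate cutoff, the plate mean of test compounds plus 3 SD, cut at about 30% in these data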
MCL1 BIM primary: inhibitors of MCL1 binding to BIM-BH3, primary screen, biochemical, fluorescence polarization; Induced myeloid leukemia cell differentiation protein Mcl-1 (Homo sapiens), Q07820; GST-MCL1 / FITC-Bim-BH3 fluorescence polarization; inhibition, % at 10.9 µM; 320,000 compounds, 0.68% hits; AID 2057, 2009;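 active = inhibition above the mean inhibition of all tested compounds plus 3 SD, set per campaign, cut at about 40% in these data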;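 note: higher means more loss of mP so more displacement of Bim peptide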
Bcl-xL primary: inhibitors of human Bcl-xL, primary screen, biochemical, fluorescence polarization, HTS. GST-Bcl-xL / FITC-Bim BH3 peptide fluorescence polarization. inhibition, % at 10.9 µM. 320,000 compounds, 0.7% hits;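 active = inhibition above the mean of all tested compounds plus 3 SD, cutoff set per campaign, cut at about 30% in these data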;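 note: inhibitors lower millipolarization by displacing the labeled peptide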
Of the large screens only hits and unclear results are named; the others gave an inactive call.

CCN(CC)c1nc2ccccc2nc1C(C#N)C(=O)NCCc1ccccc1 (centres undefined)	EBV gp42 block 78, MEX-5 binding inconclusive
COC(=O)c1sc(NC(=O)CSc2nc3cccnc3n2C)nc1C	none (no result: EBV gp42 block)
COc1cc2c3nnc(-c4ccccc4)c-3cn(Cc3ccc(F)cc3)c2cc1OC	MEX-5 binding -34
c1ccc(-c2nn3c(Cn4nnc5ccccc54)nnc3s2)nc1	MCL1 BIM primary 48, Bcl-xL primary 38
CCOC(=O)c1c(NC(=O)CC2Nc3ccccc3NC2=O)sc(C)c1C (centres undefined)	MEX-5 binding -35
C=CCOn1c(=O)c(-c2cc3ccccc3o2)[n+]([O-])c2ccccc21	MEX-5 binding -27, Bcl-xL primary 45
COc1ccccc1C(=O)NC1CCN(C(=S)NCCc2ccccc2)CC1	none
COc1ccccc1/C=C1\SC(=S)N(CCC(=O)NC2=NCCS2)C1=O	MEX-5 binding -63
O=C(O)c1cc(O)c2c(c1)[C@@H]([C@H]1c3cc(C(=O)O)cc(O)c3C(=O)c3c(O[C@@H]4O[C@H](CO)[C@@H](O)[C@H](O)[C@H]4O)cccc31)c1cccc(OC3O[C@H](CO)[C@@H](O)[C@H](O)[C@H]3O)c1C2=O (some centres undefined)	MEX-5 binding -100, MCL1 BIM primary 114, Bcl-xL primary 97 (no result: EBV gp42 block)
Cc1nn(-c2ccccc2)c2nc(C(Cl)(Cl)Cl)[nH]c(=O)c12	none
CCOc1ccc(N2CC(C(=O)NCC(=O)Nc3ccc(F)c(F)c3F)CC2=O)cc1 (centres undefined)	none (no result: EBV gp42 block, MEX-5 binding)
COc1ccc(C(=O)NC2CCN(CC(=O)NCc3cccc(OC)c3)CC2)cc1	none (no result: EBV gp42 block)
COc1ccc(/C=N/Nc2nnc(-c3ncc[nH]3)c3ccccc23)cc1	none
O=C1CCNc2c(Cl)cc(Cl)cc21	EBV gp42 block 71, Bcl-xL primary 32
COc1cccc(-c2cc(C(F)(F)F)c3c(N)c(C#N)sc3n2)c1	MCL1 BIM primary 46
O=C(CN1C(=O)COc2ccccc21)NCCN1CCOCC1	none (no result: EBV gp42 block)
N#Cc1ccccc1OCC(=O)OCC(=O)NC1CCCC1	none (no result: EBV gp42 block, MEX-5 binding)
O=C(O)c1cnn(-c2nc(-c3cccc([N+](=O)[O-])c3)cs2)c1C(F)(F)F	none (no result: EBV gp42 block)
CCCCN1C2=C(C(=O)CCC2)C(c2ccc(Cl)c(Cl)c2)C2=C1c1ccccc1C2=O (centres undefined)	MCL1 BIM primary 43, Bcl-xL primary 44
C=CCn1c(O)c(CN2CCOCC2)c(C)c(C#N)c1=O	Bcl-xL primary 39 (no result: EBV gp42 block)
CCCCn1c(-c2ccccc2C)nc2cc3[nH]c(=O)c(C(C)C)nc3cc21	Bcl-xL primary 30 (no result: EBV gp42 block)
COc1ccc(OC)c(S(=O)(=O)Nc2ccc(O)c(Sc3ncn[nH]3)c2)c1	MEX-5 binding -34
CCOC(=O)N1CCC2(CC1)C(C#N)=C(N)Oc1c2sc2nc(C)cc(C)c12	none
Cc1ccc(N=Nc2c(N)[nH]n3c(=O)cc(-c4ccccc4)nc23)cc1	EBV gp42 block 63
O=C(NCCc1ccc(Cl)cc1)C1CCC(=O)N(C2CCCCCC2)C1 (centres undefined)	Bcl-xL primary 135 (no result: EBV gp42 block)
Cc1ccc(S(=O)(=O)c2nc(-c3ccccc3F)oc2N2CC(C)OC(C)C2)cc1 (centres undefined)	none (no result: EBV gp42 block)
O=C(N/N=C/c1ccccc1Cl)c1nc2ccc([N+](=O)[O-])cc2c(=O)[nH]1	EBV gp42 block 97
CNC(=O)/C(C#N)=C/c1ccc(-c2ccc(Cl)cc2)o1	MEX-5 binding -34
CCN(CCCCN1C(=O)c2ccccc2C1=O)c1ccc2c(c1)C(=O)N(C)C2=O	MCL1 BIM primary 49, Bcl-xL primary 38
Cc1ccc(C2C3CSCC=C3C(C#N)=C(N)C2(C#N)C#N)cc1 (centres undefined)	none
c1coc(C2Nc3cccc4cccc(c34)N2)c1	MCL1 BIM primary 58, Bcl-xL primary 51
CC(=O)Nc1ccc(/C=N/NC(=O)c2cc(-c3ccco3)nc3ccccc23)cc1	none
O=C(O)c1cc(O)c2c(c1)[C@H]([C@H]1c3cc(C(=O)O)cc(O)c3C(=O)c3c(O[C@@H]4O[C@H](CO)[C@@H](O)[C@H](O)[C@H]4O)cccc31)c1cccc(OC3O[C@H](CO)[C@@H](O)[C@H](O)[C@H]3O)c1C2=O (some centres undefined)	MEX-5 binding -98, MCL1 BIM primary 110, Bcl-xL primary 94 (no result: EBV gp42 block)
CCS(=O)(=O)Nc1ccc2c(c1)OCO2	Bcl-xL primary 41
CCN1C(=O)/C(=C/C2=Cc3ccccc3OC2C)SC1=S (centres undefined)	EBV gp42 block 52
CNS(=O)(=O)c1cc2c3c(cccc3c1)C(=O)NC2=O	Bcl-xL primary 32
CCOC(=O)[C@H]1[C@H]2COc3ccc(OC)cc3[C@@H]2N2C(=O)c3cc(F)c(F)cc3NC(=O)[C@@]12C	none (no result: EBV gp42 block, MEX-5 binding)
COc1ccc(/C=C2\SC(=S)N(CCC(=O)NC3CCCC3)C2=O)cc1OC	MEX-5 binding -27 (no result: EBV gp42 block)
O=C(/C=C/c1cccs1)N1CCC2(CC1)Oc1ccc(F)cc1C(=O)C21CC(c2ccc(Cl)cc2)=NO1 (centres undefined)	Bcl-xL primary 31
CCSCCc1nnc(NC(=O)Nc2cccc(C(F)(F)F)c2)s1	none
COc1cc(NC(=O)c2ccc(=O)[nH]n2)cc(OC)c1OC	none (no result: EBV gp42 block)
COC(=O)C1=C(O)/C(=C\c2cc(C)n(-c3ccccc3C)c2C)N=C1C	MCL1 BIM primary 44, Bcl-xL primary 42
Cc1ccccc1NC(=O)NNC(=O)COc1ccc2ccccc2c1	none (no result: EBV gp42 block)
Nc1cc2c(cc1[N+](=O)[O-])OCCO2	none
NCCCC[C@@H](C(=O)N1CCNCC1)n1cc(CN)nn1	none (no result: EBV gp42 block, MEX-5 binding)
Cc1ccc(S(=O)(=O)Nc2cccc(C(=O)NCC(c3ccco3)N3CCCC3)c2)cc1F (centres undefined)	none (no result: EBV gp42 block)
CC(C)Oc1ccc(C(CC(=O)O)n2cnnn2)cc1 (centres undefined)	none
CCN(CC)Cc1c(O)ccc2c1O/C(=C\C=C\c1ccccc1)C2=O	none
Cc1c([N+](=O)[O-])cc(C(=O)Nc2ccc(NC(=O)c3ccco3)cc2)cc1[N+](=O)[O-]	none (no result: EBV gp42 block)
COc1cccc(-c2cn3nc4c(nc3n2)CCCC4)c1	none
NS(=O)(=O)c1ccc(N/N=C/c2ccc(O)cc2O)c([N+](=O)[O-])c1	none
CSc1sccc1/C=C(/C#N)C(=O)c1ccco1	MEX-5 binding -27 (no result: EBV gp42 block)
CC1Oc2ccccc2C=C1/C=C1/SC(N2CCOCC2)=NC1=O (centres undefined)	none
CCc1c(C)nc(SCC(=O)c2cccs2)c(C#N)c1C	MEX-5 binding -34
C=CCc1cccc(/C=N/c2ncn[nH]2)c1O	none
O=C(NCc1ccccc1Br)c1ccncc1	none (no result: EBV gp42 block)
CN1CCc2c(sc3c2C(=O)NC(c2ccccc2)N3)C1 (centres undefined)	Bcl-xL primary 41
Cc1ccc(CSc2nnc3c(n2)OC2(Nc4ccccc4-3)C(=O)Nc3ccc(F)cc32)cc1 (centres undefined)	EBV gp42 block 151
CCn1cc(CN2CCC(n3nccc3NC(=O)c3ccccc3C)CC2)cn1	none (no result: EBV gp42 block)
c1cc(Nc2cccc3nccnc23)c2nccnc2c1	MEX-5 binding -29

High-throughput results (PubChem)
